According to PubChem BioAssay (Tox21):
Inconclusive results are not listed. The source made the active and inactive calls. The call rests on the fitted dose curve; in most records, active means well fitted cell-killing curve with a large enough effect in the repeat runs; inconclusive means weak or mixed curves, or effect the other way; inactive means flat fitted curve, though single readings scatter.

experiment: cAMP Responsive Elements (CRE) small molecule antagonists, cell-based qHTS assay: qHTS cell viability counter screen (AID 2060913); details: CRE-bla HEK293T viability, CellTiter-Glo luminescence, 5 h; series mostly up to 92.4 µM; viability change, negative = cytotoxic: at the top concentration; further: nearly all actives have a fitted effect of over 40% in size
Summary of the method: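 Cytotoxicity read in the same wells as the CRE-bla HEK293T antagonist assay: after 3 h compound with 0.25 uM NKH477 final and 2 h beta-lactamase substrate, CellTiter-Glo luminescence measured.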
On the % scale 0 is the no-effect control and ±100 the full control effect.

| Structure (SMILES) | Potency | viability change, negative = cytotoxic |
| --- | --- | --- |
| Cc1cccc2ccccc12 | inactive |  |
| O=C(NCCc1c[nH]c2ccccc12)c1cccnc1 |  | 7.12% [at 42.5 µM] (inactive) |
| CC1(C)O[C@@H]2C[C@H]3[C@@H]4CCC5=CC(=O)C=C[C@]5(C)[C@H]4[C@@H](O)C[C@]3(C)[C@]2(C(=O)CO)O1 |  | -1.4% [at 42.5 µM] (inactive) |
| F[B-](F)(F)F | inactive |  |
| COCCOCCOCCOC |  | 2.81% (inactive) |
| Fc1ccccc1 |  | 0.543% (inactive) |
| Cc1cc(O)c2c(c1)C(=O)c1cccc(O)c1C2=O |  | -24.6% [at 42.5 µM] (inactive) |
| O[Si](c1ccccc1)(c1ccccc1)c1ccccc1 |  | 2.3% (inactive) |
| CC1(C)CC(O)CC(C)(C)N1 |  | 6.27% (inactive) |
| O=C1OC(=O)C2C3C=CC(C3)C12 (stereo not given) |  | -2.09% (inactive) |
| CC[C@]12CCCN3CCc4c(n(c5ccccc45)C(=O)C1)[C@@H]32 |  | 0.638% [at 42.5 µM] (inactive) |
| CN(C)CCCN(C)CCCN(C)C |  | 15% (inactive) |
| C[C@](N)(Cc1ccc(O)c(O)c1)C(=O)O | inactive |  |
| CC(=O)O[C@H]1C[C@@H]2CC[C@@H]3[C@H](CC[C@@]4(C)[C@H]3C[C@H]([N+]3(C)CCCCC3)[C@@H]4OC(C)=O)[C@@]2(C)C[C@@H]1N1CCCCC1 |  | 18% [at 42.5 µM] (inactive) |
| O=C(O)c1cccnc1 | inactive |  |
| CC(C)C[P+](C)(CC(C)C)CC(C)C |  | -0.45% (inactive) |
| CCOc1ccc(NC(=O)OC(C)C)cc1OCC |  | -2.31% (inactive) |
| CCCC(=O)C(CC)Sc1ccoc1C (stereo not given) |  | 7.9% (inactive) |
| CCOC(=N)CC(=O)OCC |  | -3.07% (inactive) |
| Clc1cccc(-c2cc(Cl)cc(Cl)c2)c1 |  | 0.118% (inactive) |

| Structure (SMILES) | Potency | viability change, negative = cytotoxic |
| --- | --- | --- |
| CC(=O)NO |  | -1.23% [at 42.5 µM] (inactive) |
| C=CC(C)(O)CCC=C(C)C (stereo not given) | inactive |  |
| CCOC(=O)c1ccc(NC(=O)CN2CCCCC2)cc1 |  | 2.87% [at 42.5 µM] (inactive) |
| O=C1CC2(CCCC2)CC(=O)N1 |  | 2.69% [at 42.5 µM] (inactive) |
| CC(C)(C(=O)c1cccnc1)c1cccnc1 |  | -2.22% [at 42.5 µM] (inactive) |
| CSc1ccc(Oc2ccc(S(N)(=O)=O)cc2CN(C)C)cc1C |  | 1.94% (inactive) |
| Cc1nc2ccccn2c(=O)c1CCN1CCC(C(=O)c2ccc(F)cc2)CC1 |  | 3.18% [at 42.5 µM] (inactive) |
| CCCCCCOc1ccc(N)cc1 |  | -0.155% (inactive) |
| CC(=O)CCCCn1c(=O)c2c(ncn2C)n(C)c1=O |  | 5.14% [at 42.5 µM] (inactive) |
| NNc1nncc2ccccc12 | inactive |  |
| N#CCC(=O)NN |  | 2.85% [at 42.5 µM] (inactive) |
| COc1cccc([C@H](O)C2CCN(CCc3ccc(F)cc3)CC2)c1OC |  | -8.49% (inactive) |
| CCOC(=O)COc1ccc2c(C)c(CCN(CC)CC)c(=O)oc2c1Cl |  | 3.85% [at 42.5 µM] (inactive) |
| CSC(=O)c1cccc2nnsc12 |  | -1.66% (inactive) |
| Cc1nnc(C(=O)NC(C)(C)c2nc(C(=O)NCc3ccc(F)cc3)c(O)c(=O)n2C)o1 |  | -1.86% [at 42.5 µM] (inactive) |
| CCCCCC/C=C/C(=O)OC |  | 2.35% (inactive) |
| CC1(C)COCN1 |  | -0.583% (inactive) |
| N[C@@H](C(=O)N[C@@H]1C(=O)N2C(C(=O)O)=C(Cl)CS[C@H]12)c1ccccc1 |  | 0.002% [at 8.39 µM] (inactive) |
| CN(C(=O)C(Cl)Cl)c1ccc(OC(=O)c2ccco2)cc1 |  | -0.595% [at 42.5 µM] (inactive) |
| CCCCCCC(CO)CCCC (stereo not given) |  | 2.75% (inactive) |
